Data on 3 compounds can be found in PubChem BioAssay (NCATS).

SMILES strings stand for the structures. “And” between values parts separate entries of the source, which are not always exact repeats. Identical values can stand only once. Records with an inconclusive call do not appear. The source made the active and inactive calls. Unless noted, the call rests on the fitted dose curve; in most records, active means well fitted curve in the direction sought with a large enough effect; inconclusive means small, poorly fitted or top-dose-only effect, or another doubt; inactive means no such curve, though single readings can be large; an effect the other way counts as inactive or inconclusive.

Experiment [1] deals with Zika virus NS2B-NS3 protease. As to the kind of experiment: Primary screen GU AMC qHTS for Zika virus inhibitors (AID 1347154).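 Further: 0% = no-inhibitor control and -100% = no-enzyme control; nearly all actives have a fitted effect of over 70% in size.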 The essentials:
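Fluorogenic AMC-substrate cleavage by noncovalent NS2B-NS3 protease complex (25 nM, pH 8.0 Tris buffer with Tween 20) followed for 15 minutes at room temperature (~20% conversion). Percent inhibition from ex340/em450 signal change, fitted by 4-parameter Hill equation.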
Background: qHTS replaces the single test concentration by a dilution series.

Experiment [2] concerns the target N-terminal Xaa-Pro-Lys N-methyltransferase 1 (Homo sapiens) (UniProt Q9BV86). The experiment can be described thus: Confirmatory qHTS for Inhibitors of N-terminal methyltransferase 1 (NTMT1): MTaseGlo Assay (AID 1645874).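 Further: luminescence from SAH made as NTMT1 methylates SPKRIA peptide using SAM; 0% = DMSO control and -100% = no-enzyme control; nearly all actives have a fitted effect of over 65% in size.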 The essentials: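 Room-temperature NTMT1 reaction, 30 min, with 100 uM SAM and 1 uM SPKRIA substrate; enzyme 125 nM. Read-out: MTase-Glo luminescence, normalized to no-enzyme and DMSO controls.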

The nature of experiment [3]: Primary qHTS for inhibitors of nuclear receptor binding SET domain protein 2 (NSD2) in an isogenic RCH-ACV NSD2 p.E1099K mutant (9B) (AID 1645876). Further: potency means the concentration at half of the fitted maximal effect; nearly all actives have a fitted effect of over 70% in size.
Experiment [4] in a line: Primary qHTS for inhibitors of nuclear receptor binding SET domain protein 2 (NSD2) in an RCH-ACV wild type WT cells (2C) (AID 1645877). Further: potency means the concentration at half of the fitted maximal effect; nearly all actives have a fitted effect of over 70% in size.
Experiment [5] has as its target Glutathione peroxidase 1 (Homo sapiens) (UniProt P07203). The experiment can be described thus: Primary qHTS Assay for Inhibitors of Recombinant Selenoprotein Glutathione Peroxidase 1 (GPX1) (AID 1845191). Further: on the % scale 0 is the no-effect control and ±100 the full control effect; nearly all actives have a fitted effect of over 65% in size. The essentials:
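NADPH consumption tracked by fluorescence at 340/450 nm between t=0 and t=15 min, room temperature. Final mix: 10 nM GPX1, 100 nM glutathione reductase, 1 mM GSH, 0.5 mM NADPH, 0.5 mM cumene hydroperoxide, 0.01% BSA; 30 min compound–enzyme preincubation.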

Experiment [6] has as its target Phospholipid hydroperoxide glutathione peroxidase GPX4 (Homo sapiens) (UniProt P36969). The experiment can be described thus: Primary qHTS Assay for Inhibitors of Recombinant Selenoprotein Glutathione Peroxidase 4 (GPX4) (AID 1845192). Further: on the % scale 0 is the no-effect control and ±100 the full control effect; nearly all actives have a fitted effect of over 65% in size. To be noted: outcome: dose series up to 50 µM unless noted. In outline:
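NADPH consumption followed by fluorescence at 340/450 nm, t=0 and after 15 min at room temperature. Reaction started with cumene hydroperoxide (0.5 mM final) after 30 min compound–GPX4 preincubation; final 200 nM GPX4, 100 nM GR, 1 mM GSH, 0.5 mM NADPH.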

Experiment [7] in a line: qHTS drug screen for cell cycle checkpoint inhibitors in PARPi-resistant BRCA-mutant ovarian cancer cell lines. (AID 1963452; calls by dose curve). Conditions: PEO1/OlaR viability, CellTiter-Glo luminescence, 96 h, stronger effect = lower value. The essentials:
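PEO1, PEO4 and PEO1/OlaR ovarian cancer cells, 600 per well, exposed 96 h at 37C to a dilution series. Viability read by CellTiter-Glo luminescence, normalized to DMSO and empty wells; activity summarized as Z-AUC.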

Experiment [8] deals with Cytochrome P450 3A4 (Homo sapiens) (UniProt P08684). As to the kind of experiment: qHTS Assay for Inhibitors and Substrates of Cytochrome P450 3A4 (AID 884). Further: on the % scale 0 is the no-effect control and ±100 the full control effect; nearly all actives have a fitted effect of over 50% in size. In outline:
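Luminescent readout of luciferin produced by CYP3A4 (20 nM) dealkylation of Luciferin-PPXE, 25 uM (its KM). NADPH-driven reaction ran 60 min at RT after 10 min compound preincubation; data scaled to 57 uM ketoconazole as 100% inhibition.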

A short description of experiment [9]: NCATS anti-infectives library activity on HEK293 viability as a counter-qHTS vs the C. elegans viability qHTS (AID 1745854). Further: on the % scale 0 is the no-effect control and ±100 the full control effect. The essentials: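 CellTiter-Glo luminescence, read on a CCD imager, scored viability of HEK293 cells after 24 hr compound exposure at 37C. Library tested in several concentrations, 1:5 steps, up to 41.7 uM; digitonin served as control.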

The nature of experiment [10]: AP1 Signaling Pathway (AID 357; active means well fitted curve in either direction with a large enough effect, not every such curve was filed as active;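 further: ME-180 reporter cells stimulated with EGF at its EC50 level; on the % scale 0 is the no-effect control and ±100 the full control effect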). Conditions: ME-180 AP-1-bla reporter, EGF-induced, beta-lactamase ratio, 5 h. The essentials: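 A ratiometric CCF4 readout (405 nm excitation; 460 and 530 nm emission) quantified AP-1-driven beta-lactamase in ME-180 cells after 5 h with compound and EC50 EGF; AC50 values were derived for activators and inhibitors.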
Experiment [11] addresses Cytochrome P450 1A2 (Homo sapiens) (UniProt P05177). As to the kind of experiment: p450-cyp1a2 (AID 410; calls by dose curve;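 further: -100% = full effect of reference inhibitor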). In outline: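 20nM CYP1A2, 100uM Luciferin-ME (=Km), 100mM KPO4; cpd 10 min RT; +NADPH regen, 60 min RT; stop/detect 20 min; luminescence. Normalized to furafylline 57 uM = full inhibition.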
Experiment [12] is described as follows: NFAT Signaling Pathway (AID 444; active means well fitted curve in either direction with a large enough effect, not every such curve was filed as active;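 further: carbachol stimulus at about its EC50 of 1 µM final; on the % scale 0 is the no-effect control and ±100 the full control effect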). Conditions: Jurkat NFAT-bla M1, carbachol, beta-lactamase ratio, 5 h. In outline: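 Read-out: CCF4 FRET ratio (460 nm/530 nm) after 1 h RT dye loading, used for %activity and AC50 from titration series. Cells: Jurkat NFAT-β-lactamase/M1 line, treated with compound plus 1 uM carbachol for 5 h, 37 °C.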
Experiment [13] can be described thus: Stat Signaling Pathway (AID 446; active means well fitted curve in either direction with a large enough effect, not every such curve was filed as active;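 further: ME-180 cervical cancer cells given 40 pM IL-6 alongside compound; SIE-controlled beta-lactamase reporter measured as 460/530 nm FRET emission ratio; on the % scale 0 is the no-effect control and ±100 the full control effect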). To be noted: ME-180 (cervical carcinoma) SIE beta-lactamase reporter, IL-6 stimulated, 5 h. In outline:
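Overnight-plated ME-180 cells bearing a STAT Inducible Element beta-lactamase reporter; 5 h co-exposure to compound and 40 pM IL-6; values normalized to 300 pM IL-6 and 125 nM JAK inhibitor controls.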

The target in experiment [14] is Mitogen-activated protein kinase 10 (Mus musculus) (UniProt Q61831). As to the kind of experiment: JNK3 AlphaScreen Assay (AID 530; active means well fitted curve in either direction with a large enough effect, not every such curve was filed as active). In outline:
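Kinase buffer: 20 mM Tris-HCl pH 7.6, 10 mM MgCl2, 1 mM DTT, 0.1 mM Na3VO4, 0.01% Tween-20; ATP 10 uM. Substrate biotin-GST-cJun(1-79), enzyme from activated HepG2 lysates. Detection by Ser73 phospho-antibody AlphaScreen.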
In general terms: In Alpha technology, singlet oxygen from a donor bead excites a nearby acceptor bead.

For experiment [15], the target named is 3',5'-cyclic-AMP phosphodiesterase 4B (Homo sapiens) (UniProt Q07343). As to the kind of experiment: qHTS Assay for Inhibitors of PDE-IV (AID 607; active means well fitted activation curve with a large enough effect in the main read-out, with a control signal flat, not every such curve was filed as active; further: % of control where 0% means no effect). In outline:
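Live HEK293 cells with a modified cyclic nucleotide-gated (CNG) channel report intracellular cAMP via membrane-potential dye fluorescence (ex 535/em 590 nm). Endogenous PDE-IV was targeted. Compounds were tested at up to 22.9 uM final; RO 20-1724 100 uM served as control.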

Experiment [16] concerns the target Guanine nucleotide-binding protein G(i) subunit alpha-1 (Homo sapiens) (UniProt P63096). As to the kind of experiment: qHTS Assay for Inhibitors of RGS12 GoLoco Motif Activity (Green Fluorophore) (AID 879).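 Further: 0% = labeled peptide with Gαi1 and full inhibition = labeled peptide alone without protein; negative values mean loss of peptide binding seen as reduced polarization.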 In outline: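 A drop in FITC polarization marked displacement of the FITC-tagged RGS12 GoLoco peptide (10 nM) from Gαi1 (50 nM). Compounds were incubated 10 min at room temperature in Tris pH 7.5 buffer containing 150 mM NaCl, 0.1 mM GDP and 0.05% NP40; unlabeled peptide titration served as control.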

The target of experiment [17] is Cytochrome P450 2C9 (Homo sapiens) (UniProt P11712). The experiment can be described thus: qHTS Assay for Inhibitors and Substrates of Cytochrome P450 2C9 (AID 883). Further: on the % scale 0 is the no-effect control and ±100 the full control effect; nearly all actives have a fitted effect of over 60% in size. The essentials: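 Turnover of Luciferin-H (100uM, KM) by 10nM human CYP2C9 was measured over 60 min at 37C with NADPH regeneration; inhibitors and some substrates reduce luminescence. Data normalized to sulphaphenazole 57uM.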
Chain of Cytochrome P450 2C9 (Homo sapiens) (P11712 whole entry, looked up): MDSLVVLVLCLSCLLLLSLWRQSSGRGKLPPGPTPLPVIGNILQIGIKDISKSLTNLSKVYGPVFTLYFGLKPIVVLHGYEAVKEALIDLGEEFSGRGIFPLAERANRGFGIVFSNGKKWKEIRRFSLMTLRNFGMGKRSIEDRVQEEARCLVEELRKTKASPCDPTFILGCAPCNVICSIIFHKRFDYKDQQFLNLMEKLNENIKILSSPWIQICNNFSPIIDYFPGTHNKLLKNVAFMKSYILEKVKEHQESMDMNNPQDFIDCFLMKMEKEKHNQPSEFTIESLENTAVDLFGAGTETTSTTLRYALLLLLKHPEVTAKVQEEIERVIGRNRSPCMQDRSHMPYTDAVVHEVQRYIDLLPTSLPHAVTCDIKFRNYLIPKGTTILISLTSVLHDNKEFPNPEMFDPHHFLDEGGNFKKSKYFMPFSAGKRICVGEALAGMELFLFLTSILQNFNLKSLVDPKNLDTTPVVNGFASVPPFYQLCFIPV

In experiment [18] the target is Cytochrome P450 2D6 (Homo sapiens) (UniProt P10635). As to the kind of experiment: qHTS Assay for Inhibitors and Substrates of Cytochrome P450 2D6 (AID 891). Further: potency means the concentration at half of the fitted maximal effect; nearly all actives have a fitted effect of over 60% in size. The essentials:
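Luminescent read-out of luciferin formed by 5 nM human CYP2D6 demethylating 30 uM Luciferin-ME EGE (Km level) over 60 min at room temperature after NADPH regeneration addition. Data normalized to full inhibition by 1.43 uM quinidine.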

The nature of experiment [19]: qHTS Assay for Identification of Small Molecule Antagonists for NFkB Signaling Pathway (AID 895; active means well fitted inhibition curve with a large enough effect in the signal ratio, with a control signal flat, not every such curve was filed as active; the % refers to the signal ratio; further: on the % scale 0 is the no-effect control and ±100 the full control effect). The essentials: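 Beta-lactamase reporter read-out (460 and 530 nm emission ratio, 405 nm excitation, 2 hrs substrate loading RT) after 5 hr stimulation with 10 pM TNF alpha in compound-treated NFkB-bla ME-180 cells in low-serum medium.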
For experiment [20], the target named is Cytochrome P450 2C19 (Homo sapiens) (UniProt P33261). As to the kind of experiment: qHTS Assay for Inhibitors and Substrates of Cytochrome P450 2C19 (AID 899). Further: on the % scale 0 is the no-effect control and ±100 the full control effect; nearly all actives have a fitted effect of over 60% in size. In outline:
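Reactions contain 5nM enzyme, 10uM Luciferin-H EGE (KM) and 50mM KPO4; compound preincubates 10 min at 37C, NADPH regeneration starts turnover for 60 min. Luminescence after detection reagent gives activity.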

Experiment [21] in a line: qHTS Assay for Identification of Small Molecule Agonists for Thrombopoietin (TPO) Signaling Pathway (AID 917). Further: on the % scale 0 is the no-effect control and ±100 the full control effect. In outline:
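Cell-based luciferase reporter screen. Mouse Ba/F3 line stably expressing human TPO receptor; IL-3 removed overnight before plating. Co-treatment with compound and EC50 TPO (26 pM), 24 hrs at 37 C, then luminescence.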

Experiment [22] concerns the target Pyruvate kinase (Leishmania mexicana) (UniProt Q27686). The experiment can be described thus: qHTS Validation Assay for Inhibitors of Leishmania Mexicana Pyruvate Kinase (AID 945).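 Further: 0% = DMSO only neutral control wells.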 The essentials: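 Substrate mix (0.5 mM PEP, 0.1 mM ADP, 7 mM MgCl2, 50 mM KCl, pH 7.2 imidazole) received compound by pin tool, then 0.2 nM LmPYK E451W. After 1 h at room temperature, PKLight was added and luminescence measured.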

For experiment [23], the target named is Pyruvate kinase PKM (Homo sapiens) (UniProt P14618). The experiment can be described thus: qHTS Assay for Activators of Human Muscle Pyruvate Kinase (AID 954; active means well fitted curve in the direction sought with a large enough effect, not every such curve was filed as active;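 further: 0% = uninhibited enzyme and -100% = no enzyme or full thiadiazolimine inhibition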). In outline: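 Screening used highly purified human pyruvate kinase M2 under submaximal activity, with PEP at its Km and ADP below Km. After an hour at room temperature, ATP was read by luciferase luminescence.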
Chain of Pyruvate kinase PKM (Homo sapiens) (P14618 whole entry, looked up): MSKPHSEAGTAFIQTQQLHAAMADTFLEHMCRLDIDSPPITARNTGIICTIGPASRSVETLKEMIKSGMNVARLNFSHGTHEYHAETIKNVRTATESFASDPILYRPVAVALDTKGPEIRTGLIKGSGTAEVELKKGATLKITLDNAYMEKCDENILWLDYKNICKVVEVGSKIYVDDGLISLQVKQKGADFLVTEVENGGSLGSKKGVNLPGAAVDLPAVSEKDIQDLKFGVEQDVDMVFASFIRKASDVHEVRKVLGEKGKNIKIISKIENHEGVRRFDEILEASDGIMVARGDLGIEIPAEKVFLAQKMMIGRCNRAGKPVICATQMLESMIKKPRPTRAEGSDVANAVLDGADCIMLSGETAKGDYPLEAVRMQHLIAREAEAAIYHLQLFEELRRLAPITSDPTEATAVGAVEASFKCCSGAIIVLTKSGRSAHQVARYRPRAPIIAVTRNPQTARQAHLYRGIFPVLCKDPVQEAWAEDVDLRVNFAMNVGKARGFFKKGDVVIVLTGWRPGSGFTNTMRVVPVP

Experiment [24] has as its target Alpha-galactosidase A (Homo sapiens) (UniProt P06280). The experiment can be described thus: Counterscreen for Glucocerebrosidase Inhibitors: qHTS Assay for Human alpha-Galactosidase at pH 4.5 (AID 992). Further: 0% is about no effect. The essentials:
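Each compound is preincubated briefly with 2 nM enzyme before substrate addition (80 uM); plates then sit 20 min at ambient temperature, are quenched with 1M NaOH/1M glycine, and read fluorometrically.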

Experiment [25] concerns the target alpha-glucosidase (Oryza sativa, rice) (UniProt Q653V4). The experiment can be described thus: Counterscreen for Glucocerebrosidase Inhibitors: qHTS Assay for Rice alpha-Glucosidase at pH 5.0 (AID 997).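 Further: 0% = full activity with enzyme and -100% = basal without enzyme.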 The essentials: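 Endpoint fluorogenic assay at pH 5.0: compounds (0.7 nM to 77 uM) titrated against 4 nM rice enzyme and 400 uM 4-MU-alpha-glucoside for 20 min at room temperature; NaOH/glycine stop, read ex 365/em 440 nm, Hill-fitted AC50.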
(Counterscreens check selectivity or assay interference.)

Experiment [26] concerns the target DNA dC->dU-editing enzyme APOBEC-3G (Homo sapiens) (UniProt Q9HC16). As to the kind of experiment: qHTS for inhibitors of Vif-A3G interactions: Validation (AID 588379). Further: 0% is about no effect. In outline:
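Yellow fluorescence (Ex 488, Em 500-530) of Vif-coexpressing HeLa A3G-eYFP cells, scanned by Acumen cytometer, reports blocked A3G degradation. Cells plated at 700/well overnight at 37 deg C before compound addition, then a further overnight compound incubation at 37 deg C.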

Chain of 3',5'-cyclic-AMP phosphodiesterase 4B (Homo sapiens) (Q07343 whole entry, looked up): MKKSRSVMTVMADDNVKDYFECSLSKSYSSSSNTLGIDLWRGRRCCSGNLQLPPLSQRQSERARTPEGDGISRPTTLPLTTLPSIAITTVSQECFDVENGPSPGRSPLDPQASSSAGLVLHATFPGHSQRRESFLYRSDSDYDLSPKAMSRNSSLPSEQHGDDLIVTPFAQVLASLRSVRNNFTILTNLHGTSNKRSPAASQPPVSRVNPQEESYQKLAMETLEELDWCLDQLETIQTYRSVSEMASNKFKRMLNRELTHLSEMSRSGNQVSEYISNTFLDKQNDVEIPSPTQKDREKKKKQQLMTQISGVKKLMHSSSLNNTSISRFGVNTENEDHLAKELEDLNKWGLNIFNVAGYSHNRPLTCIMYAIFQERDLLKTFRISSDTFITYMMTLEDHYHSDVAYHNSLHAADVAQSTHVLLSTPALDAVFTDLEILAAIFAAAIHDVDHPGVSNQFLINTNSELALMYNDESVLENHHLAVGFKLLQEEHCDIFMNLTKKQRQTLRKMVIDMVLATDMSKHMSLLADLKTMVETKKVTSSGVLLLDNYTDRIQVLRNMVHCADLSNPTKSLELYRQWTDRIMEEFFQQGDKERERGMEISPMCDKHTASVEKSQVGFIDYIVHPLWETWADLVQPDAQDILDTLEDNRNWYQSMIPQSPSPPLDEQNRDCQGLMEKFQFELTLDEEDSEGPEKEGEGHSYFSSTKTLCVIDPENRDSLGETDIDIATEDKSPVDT
Chain of Cytochrome P450 1A2 (Homo sapiens) (P05177 whole entry, looked up): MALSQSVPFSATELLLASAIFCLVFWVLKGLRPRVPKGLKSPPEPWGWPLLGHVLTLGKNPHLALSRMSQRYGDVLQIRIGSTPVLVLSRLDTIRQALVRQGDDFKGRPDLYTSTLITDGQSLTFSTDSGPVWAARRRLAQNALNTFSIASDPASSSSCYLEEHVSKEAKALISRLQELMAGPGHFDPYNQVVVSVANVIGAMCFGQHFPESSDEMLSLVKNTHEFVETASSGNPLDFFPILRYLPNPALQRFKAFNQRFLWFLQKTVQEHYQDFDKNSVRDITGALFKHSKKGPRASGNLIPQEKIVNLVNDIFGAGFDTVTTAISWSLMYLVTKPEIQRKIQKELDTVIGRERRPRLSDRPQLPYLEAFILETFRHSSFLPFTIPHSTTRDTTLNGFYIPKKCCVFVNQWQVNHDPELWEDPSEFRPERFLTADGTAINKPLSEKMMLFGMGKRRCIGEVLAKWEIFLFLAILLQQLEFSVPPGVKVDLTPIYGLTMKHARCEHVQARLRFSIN
Chain of Cytochrome P450 2D6 (Homo sapiens) (P10635 whole entry, looked up): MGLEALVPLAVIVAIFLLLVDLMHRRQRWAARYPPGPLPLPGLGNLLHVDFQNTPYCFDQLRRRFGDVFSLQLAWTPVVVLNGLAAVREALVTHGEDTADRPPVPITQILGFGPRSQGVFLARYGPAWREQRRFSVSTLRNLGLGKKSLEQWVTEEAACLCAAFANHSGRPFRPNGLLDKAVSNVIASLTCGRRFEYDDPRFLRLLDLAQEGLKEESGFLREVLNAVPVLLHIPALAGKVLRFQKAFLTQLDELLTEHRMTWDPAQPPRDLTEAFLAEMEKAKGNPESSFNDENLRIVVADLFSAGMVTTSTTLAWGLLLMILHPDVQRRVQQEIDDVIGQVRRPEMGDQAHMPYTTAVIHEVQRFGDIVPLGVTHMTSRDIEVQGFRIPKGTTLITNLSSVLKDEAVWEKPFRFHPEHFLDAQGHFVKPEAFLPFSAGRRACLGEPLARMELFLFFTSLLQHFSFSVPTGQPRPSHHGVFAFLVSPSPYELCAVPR
Chain of Guanine nucleotide-binding protein G(i) subunit alpha-1 (Homo sapiens) (P63096 whole entry, looked up): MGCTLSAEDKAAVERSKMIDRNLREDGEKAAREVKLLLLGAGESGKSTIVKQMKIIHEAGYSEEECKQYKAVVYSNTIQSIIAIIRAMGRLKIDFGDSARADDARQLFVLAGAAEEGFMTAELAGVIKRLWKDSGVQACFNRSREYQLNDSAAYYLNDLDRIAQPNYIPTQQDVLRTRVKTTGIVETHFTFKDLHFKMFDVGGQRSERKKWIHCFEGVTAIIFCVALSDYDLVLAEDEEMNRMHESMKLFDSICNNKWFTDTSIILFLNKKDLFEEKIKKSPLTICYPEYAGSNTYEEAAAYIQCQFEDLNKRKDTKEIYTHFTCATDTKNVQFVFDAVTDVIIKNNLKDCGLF
Chain of Glutathione peroxidase 1 (Homo sapiens) (P07203 whole entry, looked up): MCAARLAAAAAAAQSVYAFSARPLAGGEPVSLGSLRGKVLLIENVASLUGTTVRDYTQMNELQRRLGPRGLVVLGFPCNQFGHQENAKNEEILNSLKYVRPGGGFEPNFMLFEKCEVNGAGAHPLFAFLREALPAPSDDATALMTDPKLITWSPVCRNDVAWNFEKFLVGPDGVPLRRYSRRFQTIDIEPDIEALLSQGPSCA
Chain of Cytochrome P450 2C19 (Homo sapiens) (P33261 whole entry, looked up): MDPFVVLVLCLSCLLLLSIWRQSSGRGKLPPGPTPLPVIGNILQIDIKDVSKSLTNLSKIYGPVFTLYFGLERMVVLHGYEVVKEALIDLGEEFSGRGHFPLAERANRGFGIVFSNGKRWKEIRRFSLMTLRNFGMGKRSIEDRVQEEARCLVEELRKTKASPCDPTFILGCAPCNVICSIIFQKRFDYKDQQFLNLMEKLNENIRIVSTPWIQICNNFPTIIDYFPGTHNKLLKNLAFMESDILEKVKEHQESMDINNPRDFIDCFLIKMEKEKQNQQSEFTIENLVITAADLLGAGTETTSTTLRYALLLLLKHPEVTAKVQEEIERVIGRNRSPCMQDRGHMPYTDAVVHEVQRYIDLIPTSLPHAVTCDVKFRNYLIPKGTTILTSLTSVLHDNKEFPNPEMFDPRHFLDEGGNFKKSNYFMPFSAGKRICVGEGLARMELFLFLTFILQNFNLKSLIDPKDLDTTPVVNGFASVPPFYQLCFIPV
Chain of Cytochrome P450 3A4 (Homo sapiens) (P08684 whole entry, looked up): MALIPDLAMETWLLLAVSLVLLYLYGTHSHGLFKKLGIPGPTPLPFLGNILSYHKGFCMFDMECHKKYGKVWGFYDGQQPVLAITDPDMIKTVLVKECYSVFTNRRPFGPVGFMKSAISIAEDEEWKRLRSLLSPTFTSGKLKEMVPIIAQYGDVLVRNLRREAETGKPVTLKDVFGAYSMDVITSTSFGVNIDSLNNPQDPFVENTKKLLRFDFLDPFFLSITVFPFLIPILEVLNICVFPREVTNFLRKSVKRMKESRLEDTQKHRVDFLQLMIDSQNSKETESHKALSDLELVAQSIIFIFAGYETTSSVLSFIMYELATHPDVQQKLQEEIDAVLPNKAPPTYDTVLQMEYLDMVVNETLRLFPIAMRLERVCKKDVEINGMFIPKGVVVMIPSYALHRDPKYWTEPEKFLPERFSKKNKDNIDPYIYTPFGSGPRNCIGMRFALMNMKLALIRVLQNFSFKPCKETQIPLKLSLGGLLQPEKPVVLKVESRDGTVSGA
Chain of DNA dC->dU-editing enzyme APOBEC-3G (Homo sapiens) (Q9HC16 whole entry, looked up): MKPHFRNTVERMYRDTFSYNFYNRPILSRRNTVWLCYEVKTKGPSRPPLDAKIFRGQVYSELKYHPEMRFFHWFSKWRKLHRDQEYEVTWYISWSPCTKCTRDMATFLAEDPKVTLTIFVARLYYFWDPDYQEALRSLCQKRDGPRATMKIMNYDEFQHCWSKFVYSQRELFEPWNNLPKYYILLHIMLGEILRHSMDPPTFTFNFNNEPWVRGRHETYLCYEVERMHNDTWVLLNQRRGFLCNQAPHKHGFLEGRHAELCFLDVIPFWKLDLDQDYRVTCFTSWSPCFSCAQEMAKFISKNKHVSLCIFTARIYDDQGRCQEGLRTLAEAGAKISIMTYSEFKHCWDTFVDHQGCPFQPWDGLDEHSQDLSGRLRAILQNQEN
Chain of N-terminal Xaa-Pro-Lys N-methyltransferase 1 (Homo sapiens) (Q9BV86 whole entry, looked up): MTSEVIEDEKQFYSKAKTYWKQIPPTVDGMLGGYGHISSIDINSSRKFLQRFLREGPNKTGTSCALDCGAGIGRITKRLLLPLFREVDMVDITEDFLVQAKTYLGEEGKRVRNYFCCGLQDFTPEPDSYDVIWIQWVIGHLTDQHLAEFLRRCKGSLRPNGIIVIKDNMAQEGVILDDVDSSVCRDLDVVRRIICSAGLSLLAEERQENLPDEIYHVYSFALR

Regarding `CC(=O)C1CCC2C3CCC4=CC(=O)CCC4(C)C3CCC12C` (stereo not drawn), the Potency result in experiment [1], in experiment [2], in experiment [5] and in experiment [6] was “inactive” each time. For the same compound, the Potency in experiment [3] was 20.9 µM (active); in experiment [4], 18.6 µM (active). Besides, the Z-AUC was -0.653 (inactive) in [7], -0.604 in experiment [7] (measured here: PEO1 parental Z-AUC) and -0.267 in experiment [7] (measured here: PEO4 Z-AUC).
As to `O=c1[nH]cnc2ccccc12`, the Potency entry in experiment [8] and in [1] was “inactive” in each case. In experiment [9], the result was inactive.
For `CNC(=O)Oc1ccc2c(c1)[C@@]1(C)CCN(C)[C@@H]1N2C`, the activity change, negative = inhibition is -5.3% (inactive) in [10] (at 17.2 µM (top of the series)), 6.53% (inactive) in experiment [10] (at 38 µM (top of the series)), -2.84% (inactive) in [12] (at 17.2 µM (top of the series)) and -3.73% (inactive) in experiment [12] (at 38 µM (top of the series)). For the same compound, the Potency result in [11], in [14], in experiment [15], in [17], in experiment [19] and in experiment [20] was “inactive” throughout. Also, the Potency entry in experiment [21], in [22], in experiment [26] and in experiment [1] was “inactive” each time. Further, the values for the activity, negative = inhibition in [13] (at 17.2 µM (top of the series)) and in [13] (at 38 µM (top of the series)) were 5.27% (inactive) and -23.2% (inactive), respectively. Moreover, the compound was called inactive in experiment [16], in experiment [23], in [24] and in [25]. Further, in experiment [18], the Potency was 1.26 µM (active) and 79.4 nM (active) and 251 nM (active).
